Experimental data published in PubChem BioAssay (EPA / NIEHS).
Activity calls are given as the source filed them. How the source made its calls: active means hit-call score of the fitted dose curve at least 0.9, where 1 is the maximum; inactive means score below 0.9.

Columns and labels:
[1] = BSK_hDFCGF_SRB: Viability Assessment in the BioMAP Diversity Plus: hDFCGF Assay (AID 2283061); conditions: primary human foreskin fibroblasts;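 further: cells exposed to compound for 24 h before the read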
In short: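 Viability was read as total protein: after 10% TCA fixation, wells were stained with 0.1% sulforhodamine B and read at 560 nm. Primary human foreskin fibroblasts were dosed for 24 h, with bidirectional fitting versus DMSO.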

[2] = read-out: TIMP metallopeptidase inhibitor 1 (TIMP1), TIMP1 (gene 7076); experiment: BSK_hDFCGF_TIMP1: BioMAP Diversity Plus: hDFCGF Assay for TIMP metallopeptidase inhibitor 1 (TIMP1) Biomarker Activity (AID 2283062); conditions: primary human foreskin fibroblasts; actives raise or lower the signal
In short: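 TIMP-1 measured by ELISA 24 h after chemical dosing of primary human skin fibroblasts, with gain or loss fitted relative to DMSO. Parallel SRB staining (560 nm) monitored overt cytotoxicity.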

[3] = read-out: Monokine induced gamma interferon (MIG), CXCL9 (gene 4283); experiment: BSK_hDFCGF_MIG: BioMAP Diversity Plus: hDFCGF Assay for Monokine induced gamma interferon (MIG) Biomarker Activity (AID 2283063); conditions: primary human foreskin fibroblasts; actives raise or lower the signal
In short: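 Human primary foreskin fibroblasts in the hDFCGF system, exposed to test chemical for 24 h; MIG measured by ELISA. Bidirectional curve fitting against DMSO negative control as activity baseline.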

[4] = read-out: Matrix Metallopeptidase 1 (MMP1), MMP1 (gene 4312); experiment: BSK_hDFCGF_MMP1: BioMAP Diversity Plus: hDFCGF Assay for Matrix Metallopeptidase 1 (MMP1) Biomarker Activity (AID 2283064); conditions: primary human foreskin fibroblasts; actives raise or lower the signal
In short: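 ELISA read-out of MMP1 from human foreskin fibroblasts (primary skin cells), 24 h post-dose. Gain or loss of signal was fitted bidirectionally versus DMSO negative control; cytotoxicity was checked by SRB in parallel cultures.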

[5] = read-out: Vascular cell adhesion molecule 1 (VCAM1), VCAM1 (gene 7412); experiment: BSK_hDFCGF_VCAM1: BioMAP Diversity Plus: hDFCGF Assay for Vascular cell adhesion molecule 1 (VCAM1) Biomarker Activity (AID 2283065); conditions: primary human foreskin fibroblasts; actives raise or lower the signal;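 on AC50: VCAM-1 protein level quantified by ELISA after 24 h chemical exposure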
In short: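 ELISA readout of VCAM-1 on human dermal fibroblast primary cultures, 24 h after chemical exposure. Gain or loss of signal fitted in both directions against DMSO baseline.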

[6] = read-out: Plasminogen activator inhibitor-1 (PAI1), SERPINE1 (gene 5054); experiment: BSK_hDFCGF_PAI1: BioMAP Diversity Plus: hDFCGF Assay for Plasminogen activator inhibitor-1 (PAI1) Biomarker Activity (AID 2283066); conditions: primary human foreskin fibroblasts; actives raise or lower the signal
In short: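 ELISA readout of PAI-1 from primary human skin fibroblast cultures, 24 h after compound addition. Gain or loss of signal was fitted bidirectionally against DMSO baseline.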

[7] = read-out: Intercellular Adhesion Molecule 1 (ICAM1), ICAM1 (gene 3383); experiment: BSK_KF3CT_ICAM1: BioMAP Diversity Plus: KF3CT Assay for Intercellular Adhesion Molecule 1 (ICAM1) Biomarker Activity (AID 2283067); conditions: primary human keratinocytes with fibroblasts; actives raise or lower the signal
In short: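 Cell-surface ICAM-1 was measured by ELISA 24 h after dosing primary human skin keratinocytes co-cultured with fibroblasts. Parallel SRB staining tracked overt cytotoxicity. Gain or loss of signal was fitted relative to DMSO.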

[8] = read-out: Interferon-gamma inducible Protein 10 (IP10), CXCL10 (gene 3627); experiment: BSK_KF3CT_IP10: BioMAP Diversity Plus: KF3CT Assay for Interferon-gamma inducible Protein 10 (IP10) Biomarker Activity (AID 2283068); conditions: primary human keratinocytes with fibroblasts; actives raise or lower the signal
In short: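 In a primary skin co-culture of keratinocytes and fibroblasts, IP-10 is quantified by ELISA at 24 h after dosing. SRB staining of parallel wells monitors overt toxicity. Curves are fitted both directions against DMSO.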

[9] = BSK_KF3CT_SRB: Viability Assessment in the BioMAP Diversity Plus: KF3CT Assay (AID 2283069); conditions: primary human keratinocytes with fibroblasts;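 further: total protein by sulforhodamine B staining as a cytotoxicity measure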
In short: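 SRB read-out at 560 nm (0.1% stain, TCA-fixed cells) gauges overt cytotoxicity in a human skin keratinocyte–fibroblast co-culture 24 h post-dosing. Signal change was fitted bidirectionally relative to DMSO control.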

[10] = read-out: Interleukin-1 alpha (IL1a), IL1A (gene 3552); experiment: BSK_KF3CT_IL1a: BioMAP Diversity Plus: KF3CT Assay for Interleukin-1 alpha (IL1a) Biomarker Activity (AID 2283070); conditions: primary human keratinocytes with fibroblasts; actives raise or lower the signal
In short: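 Primary skin co-culture (keratinocytes, foreskin fibroblasts), 24 h exposure; ELISA for IL-1a; bidirectional curve fit vs DMSO.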

[11] = read-out: TIMP metallopeptidase inhibitor 2 (TIMP2), TIMP2 (gene 7077); experiment: BSK_KF3CT_TIMP2: BioMAP Diversity Plus: KF3CT Assay for TIMP metallopeptidase inhibitor 2 (TIMP2) Biomarker Activity (AID 2283071); conditions: primary human keratinocytes with fibroblasts; actives raise or lower the signal
In short: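 ELISA readout of TIMP-2 in keratinocyte plus foreskin fibroblast co-cultures (human skin primary cells), 24 h post-dose. Gain or loss of signal fitted relative to DMSO.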

[12] = read-out: Transforming growth factor beta 1 (TGFb1), TGFB1 (gene 7040); experiment: BSK_KF3CT_TGFb1: BioMAP Diversity Plus: KF3CT Assay for Transforming growth factor beta 1 (TGFb1) Biomarker Activity (AID 2283072); conditions: primary human keratinocytes with fibroblasts; actives raise or lower the signal
In short: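 Read-out: ELISA for TGF-b1 in keratinocyte/foreskin fibroblast human skin co-culture, 24 h after dosing; bidirectional curve fit vs DMSO baseline; gain or loss of signal scored.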

[13] = read-out: C-C motif chemokine 2 (Homo sapiens) (UniProt P13500); experiment: BSK_KF3CT_MCP1: BioMAP Diversity Plus: KF3CT Assay for Monocyte Chemoattractant Protein 1 (MCP1/CCL2) Biomarker Activity (AID 2283073); conditions: primary human keratinocytes with fibroblasts; actives raise or lower the signal
In short: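 ELISA read-out of MCP-1, 24 h post-dose, in primary human skin keratinocytes co-cultured with fibroblasts. Parallel SRB staining monitors cytotoxicity; changes fitted both directions relative to DMSO.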

[14] = read-out: Matrix Metallopeptidase 9 (MMP9), MMP9 (gene 4318); experiment: BSK_KF3CT_MMP9: BioMAP Diversity Plus: KF3CT Assay for Matrix Metallopeptidase 9 (MMP9) Biomarker Activity (AID 2283074); conditions: primary human keratinocytes with fibroblasts; actives raise or lower the signal;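 on AC50: MMP9 protein level quantified by ELISA in the co-culture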
In short: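 ELISA read-out of MMP-9 at 24 h post-dosing in a co-culture of human skin keratinocytes and foreskin fibroblasts. Gain or loss of signal was fitted in both directions against DMSO.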

[15] = read-out: urokinase plasminogen activator (uPA), PLAU (gene 5328); experiment: BSK_KF3CT_uPA: BioMAP Diversity Plus: KF3CT Assay for urokinase plasminogen activator (uPA) Biomarker Activity (AID 2283075); conditions: primary human keratinocytes with fibroblasts; actives raise or lower the signal
In short: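 Skin co-culture (keratinocytes + foreskin fibroblasts), human primary; 24 h post-dose; uPA by ELISA; gain/loss fit vs DMSO baseline.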

[16] = read-out: E-selectin (Homo sapiens) (UniProt P16581); experiment: BSK_LPS_Eselectin: BioMAP Diversity Plus: LPS Assay for Eselectin Biomarker Activity (AID 2283077); conditions: primary human HUVEC with PBMC; actives raise or lower the signal
In short: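 E-selectin ELISA on LPS-stimulated endothelial cell/PBMC co-cultures, read 24 h post-treatment; gains and losses fitted against DMSO. Parallel SRB staining (0.1% SRB after 10% TCA fixation, 560 nm) flags overt cytotoxicity.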

[17] = read-out: Interleukin-8 (IL8), CXCL8 (gene 3576); experiment: BSK_LPS_IL8: BioMAP Diversity Plus: LPS Assay for Interleukin-8 (IL8) Biomarker Activity (AID 2283078); conditions: primary human HUVEC with PBMC; actives raise or lower the signal
In short: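 ELISA read-out of IL-8 after 24 h chemical treatment of LPS-activated endothelial/PBMC human primary co-cultures. Changes either up or down relative to DMSO; overt cytotoxicity checked by sulforhodamine B staining in parallel wells.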

[18] = read-out: Interleukin-1 alpha (IL1a), IL1A (gene 3552); experiment: BSK_LPS_IL1a: BioMAP Diversity Plus: LPS Assay for Interleukin-1 alpha (IL1a) Biomarker Activity (AID 2283080); conditions: primary human HUVEC with PBMC; actives raise or lower the signal
In short: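 Readout is IL-1a level by ELISA, 24 h post-dose, fitted as gain or loss relative to DMSO. System: LPS-activated human primary co-culture of vascular endothelium and peripheral blood mononuclear cells, with parallel SRB total-protein cytotoxicity.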

CD40, CD40 (gene 958) = experiment: BSK_LPS_CD40: BioMAP Diversity Plus: LPS Assay for CD40 Biomarker Activity (AID 2283076); conditions: primary human HUVEC with PBMC; actives raise or lower the signal
In short: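 In the LPS system of human endothelial cells with peripheral blood mononuclear cells, CD40 levels were read by ELISA 24 h post-treatment. Signal changes in either direction were fitted against the DMSO baseline, with parallel SRB protein staining.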

[19] = BSK_LPS_SRB: Viability Assessment in the BioMAP Diversity Plus: LPS Assay (AID 2283079); conditions: primary human HUVEC with PBMC;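 further: total protein by sulforhodamine B absorbance as a cytotoxicity measure; measured one day after compound addition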
In short: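 SRB viability endpoint: cells fixed with 10% TCA, stained with 0.1% SRB, read at 560 nm, 24 h post-dose. HUVEC/PBMC co-culture; signal change in either direction scored relative to DMSO.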

Measured: AC50

E-selectin (Homo sapiens), sequence (P16581 whole entry, looked up): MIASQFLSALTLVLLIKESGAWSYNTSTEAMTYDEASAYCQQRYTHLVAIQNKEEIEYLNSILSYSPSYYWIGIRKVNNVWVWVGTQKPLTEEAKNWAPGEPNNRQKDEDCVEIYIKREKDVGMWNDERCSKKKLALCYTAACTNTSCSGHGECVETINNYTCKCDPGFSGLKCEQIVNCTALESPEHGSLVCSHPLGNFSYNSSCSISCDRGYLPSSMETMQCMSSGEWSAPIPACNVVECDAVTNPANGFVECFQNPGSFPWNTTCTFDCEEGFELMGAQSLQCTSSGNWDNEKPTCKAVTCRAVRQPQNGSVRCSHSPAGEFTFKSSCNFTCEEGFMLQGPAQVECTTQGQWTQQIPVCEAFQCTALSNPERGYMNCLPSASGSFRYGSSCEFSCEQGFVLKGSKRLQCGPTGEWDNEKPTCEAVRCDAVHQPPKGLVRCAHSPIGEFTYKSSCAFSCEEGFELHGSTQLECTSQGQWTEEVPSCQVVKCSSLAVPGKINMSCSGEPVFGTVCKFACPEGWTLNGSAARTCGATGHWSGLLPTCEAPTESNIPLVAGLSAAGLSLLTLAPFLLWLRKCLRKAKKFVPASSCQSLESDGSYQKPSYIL

CN(C)CCCN(C)CCCN(C)C
not listed: CD40, CD40 (gene 958) | [19]
inactive: all other assays above

CC(C)OC(=O)C(C)(C)Oc1ccc(C(=O)c2ccc(Cl)cc2)cc1
active: [6] 3.97 µM | CD40, CD40 (gene 958) 29.4 µM | [17] 32 µM | [19] 27.8 µM
not listed: [8]
inactive: all other assays above

Nc1nc(Cl)nc2c1ncn2[C@H]1C[C@H](O)[C@@H](CO)O1
active: [6] 10.2 µM | CD40, CD40 (gene 958) 2.29 µM | [17] 0.628 µM | [18] 1.68 µM
not listed: [19]
inactive: all other assays above

O=[Si]=O
not listed: [13]
inactive: all other assays above

CCN(CC)CCOc1ccc(C(=C(Cl)c2ccccc2)c2ccccc2)cc1
active: [1] 11.6 µM | [2] 13.6 µM | [3] 13 µM | [4] 13.2 µM | [5] 14.1 µM | [6] 9.48 µM | [7] 14 µM | [8] 13.5 µM | [9] 12 µM | [10] 14.5 µM | [11] 12.6 µM | [12] 12.4 µM | [13] 14.3 µM | [14] 11.7 µM | [15] 13.7 µM | CD40, CD40 (gene 958) 8.67 µM | [16] 13.3 µM | [17] 11.3 µM | [18] 8.81 µM

CCCCc1nc2cccnc2n1Cc1ccc(-c2ccccc2-c2nnn[nH]2)cc1
active: [8] 29.7 µM | [14] 0.0268 µM
not listed: [19]
inactive: all other assays above

OCC(CO)n1cnc(-c2ccc(F)cc2)c1-c1ccnc(Oc2ccccc2)n1
active: [4] 0.909 µM | [5] 1.8 µM | [16] 1.09 µM | [17] 0.544 µM | [18] 0.148 µM
not listed: [19]
inactive: all other assays above

OCC(O)CO
not listed: [19]
inactive: all other assays above
